Laboratory results published in PubChem BioAssay AID1159602 (The Scripps Research Institute Molecular Screening Center, 2016).
Among all 22,000 compounds or so, about 220 (1%) were called active. Shown is part of a subset that was picked to be rich in actives. Values without a mark were called inactive. Rule as the data show it: active = inhibition above about 35%; inactive = the rest.

Target: Mitogen-activated protein kinase kinase kinase 5 (Homo sapiens) (UniProt Q99683)
Assay: ASK1 kinase inhibitors, primary screen, biochemical, AlphaScreen (AID 1159602);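 also: 0% = median of compound wells and 100% = no enzyme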
Conditions: AlphaScreen MKK6 phosphorylation by ASK1, luminescence; at 7.44 µM; hits give high values

Mitogen-activated protein kinase kinase kinase 5 (Homo sapiens), sequence (Q99683 whole entry, looked up): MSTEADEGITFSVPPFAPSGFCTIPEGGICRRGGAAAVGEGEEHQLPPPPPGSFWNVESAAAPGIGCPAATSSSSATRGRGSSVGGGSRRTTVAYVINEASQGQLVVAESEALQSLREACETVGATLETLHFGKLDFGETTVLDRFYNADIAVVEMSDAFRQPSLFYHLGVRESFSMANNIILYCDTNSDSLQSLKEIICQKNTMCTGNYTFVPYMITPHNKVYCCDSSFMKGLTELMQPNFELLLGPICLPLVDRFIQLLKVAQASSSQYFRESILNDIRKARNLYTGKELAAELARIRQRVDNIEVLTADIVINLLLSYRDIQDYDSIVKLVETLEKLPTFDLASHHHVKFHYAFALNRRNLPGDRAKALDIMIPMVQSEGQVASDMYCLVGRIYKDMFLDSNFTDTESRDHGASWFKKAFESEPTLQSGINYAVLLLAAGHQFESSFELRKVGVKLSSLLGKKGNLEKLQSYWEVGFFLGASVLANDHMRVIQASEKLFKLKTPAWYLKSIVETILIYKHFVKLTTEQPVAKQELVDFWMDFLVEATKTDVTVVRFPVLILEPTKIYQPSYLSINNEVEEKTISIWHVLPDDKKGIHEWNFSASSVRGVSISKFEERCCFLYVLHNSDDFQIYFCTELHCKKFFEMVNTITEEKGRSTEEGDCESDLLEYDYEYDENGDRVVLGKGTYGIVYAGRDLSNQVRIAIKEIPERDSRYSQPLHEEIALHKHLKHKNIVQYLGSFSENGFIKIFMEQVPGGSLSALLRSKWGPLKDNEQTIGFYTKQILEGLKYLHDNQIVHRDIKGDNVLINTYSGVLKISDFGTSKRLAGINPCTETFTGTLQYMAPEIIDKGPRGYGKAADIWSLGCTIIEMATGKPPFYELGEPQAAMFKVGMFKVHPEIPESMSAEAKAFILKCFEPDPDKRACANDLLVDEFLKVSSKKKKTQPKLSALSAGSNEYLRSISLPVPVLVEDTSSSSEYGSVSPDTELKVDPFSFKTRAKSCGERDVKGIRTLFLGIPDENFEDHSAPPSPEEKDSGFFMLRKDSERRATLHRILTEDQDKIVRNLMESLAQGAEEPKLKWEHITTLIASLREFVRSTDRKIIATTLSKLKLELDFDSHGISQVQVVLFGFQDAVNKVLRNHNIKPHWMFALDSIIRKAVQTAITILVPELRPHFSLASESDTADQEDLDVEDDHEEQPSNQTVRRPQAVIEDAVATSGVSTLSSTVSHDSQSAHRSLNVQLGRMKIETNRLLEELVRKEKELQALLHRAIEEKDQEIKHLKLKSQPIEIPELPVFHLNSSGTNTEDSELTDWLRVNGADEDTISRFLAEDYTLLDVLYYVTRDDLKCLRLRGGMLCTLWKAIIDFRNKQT

Row | Structure (SMILES) | inhibition
1 | O=C(NCCN1CCOCC1)C1CCN(c2ccc(Nc3ccccc3)nn2)CC1 | 6.22%
2 | c1ccc(CN2CCC(Nc3nc(N4CCc5ccccc5C4)nc4c3ncn4-c3ccsc3)CC2)cc1 | 9.04%
3 | Cc1cc(Nc2ccc(N3CCOCC3)cc2)nc(NCc2ccc3c(c2)OCO3)n1 | 37.3% (active)
4 | c1nc(NC2CC2)c2[nH]c(N3CCC(N4CCOCC4)CC3)nc2n1 | -10.6%
5 | COc1nc(N)nc(-c2csc3ccccc23)n1 | 2.99%
6 | c1ccc(CCNc2nccc(Nc3ccncn3)n2)cc1 | 1.01%
7 | O=C(NCCN1CCOCC1)c1csc(N2CCC(N3CCOCC3)CC2)n1 | -5.25%
8 | CC(C)c1nc2ccc(-c3cn[nH]c3)cc2c(=O)[nH]1 | 12.2%
9 | O=C1CCCN1CCCNc1nc(N2CCN(Cc3ccc4c(c3)OCO4)CC2)nc2c1ncn2-c1ccccc1 | 14.4%
10 | O=C(Cc1ccc(Br)cc1)N1CCCC(Nc2cccc3cnccc23)C1 (stereo not given) | -21.7%
11 | O=C([C@@H](O)CSc1ccc(Br)cc1)N1CCC(Nc2ccc3[nH]ncc3c2)CC1 | -0.23%
12 | NC(=O)c1ccc(-c2nc(Nc3ccc(N4CCOCC4)cc3)c3ncn(-c4ccccc4)c3n2)cc1 | 4.79%
13 | COc1cc2nc(Nc3ncccn3)nc(Nc3cc(OC)c(OC)c(OC)c3)c2cc1OC | 14.3%
14 | Nc1cccc(-c2cc(Nc3ccccc3)ncn2)c1 | 4.09%
15 | Nc1nc(Nc2ccc(-n3ccnc3)cc2)cc(NC2CCN(Cc3ccccc3)CC2)n1 | 18.2%
16 | COc1cc(NC(=O)[C@H](N)c2ccc(F)cc2)c(F)cc1-c1cn[nH]c1 | 8.67%
17 | c1ccc(N2CCN(c3nc(NCc4nc5ccccc5[nH]4)c4ncn(-c5ccsc5)c4n3)CC2)nc1 | -8.09%
18 | CC(C)n1cnc2c(NC3CCN(Cc4ccccc4)CC3)nc(-c3ccc(N4CCOCC4)nc3)nc21 | 11%
19 | Cn1c(Nc2nc(NCCN3CCOCC3)c3ncn(-c4ccccc4)c3n2)nc2ccccc21 | -13.6%
20 | CCCNc1nc(-c2cccc(C(C)=O)c2)ncc1C | -6.63%
21 | O=C(NC1CCN(Cc2ccccc2)CC1)c1cc(N2CCCC2CO)nc2ccccc12 (stereo not given) | -11.9%
22 | Cc1cnc(Nc2ccc(N3CCOCC3)cc2)nc1Nc1ccccc1-c1ncn[nH]1 | -18%

Row | Structure (SMILES) | inhibition
23 | COc1cc2nc(Nc3nccc4ccccc34)nc(Nc3ccccc3)c2cc1OC | -29.2%
24 | COc1cc2nc(Nc3cccc(N(C)C)c3)nc(Nc3cc(OC)c(OC)c(OC)c3)c2cc1OC | 36.7% (active)
25 | O=C(NCc1cccc(C(F)(F)F)c1)c1csc(NCc2ccc3c(c2)OCO3)n1 | 8.66%
26 | O=C(Cc1cn(-c2ccc(N3CCC(N4CCOCC4)CC3)nn2)c2ccccc12)NCCCN1CCCC1=O | -20.2%
27 | c1ccc(OCCNc2nc(N3CCC(N4CCOCC4)CC3)nc3c2ncn3-c2ccccc2)cc1 | 8.08%
28 | Cn1nccc1-c1cc(F)cc(-c2ccnc(Nc3ccc(-n4cnc(N5CCOCC5)n4)cc3)n2)c1 | 21.1%
29 | FC(F)(F)c1ccc(Cn2cnc3c(NCc4cccc(C(F)(F)F)c4)nc(Nc4ccc(N5CCOCC5)cc4)nc32)cc1 | 12.8%
30 | CCNc1nc(C)cc(Nc2ccc(N3CCOCC3)cc2)n1 | 30.4%
31 | COc1cc(NC(=O)c2ccnc(N3CCC(N4CCOCC4)CC3)c2)cc(OC)c1OC | 1.9%
32 | Cc1nn(C)c(C)c1-c1nc(C(=O)NCCc2ccc(O)cc2)cs1 | 4.91%
33 | CN1CCN(c2ccc(-c3cc(Nc4ccc(N5CCOCC5)cc4)nc(N)n3)cc2)CC1 | 17.6%
34 | CC(C)n1cnc2c(Nc3ccc(N4CCOCC4)cc3)nc(Nc3ccncc3)nc21 | 4.78%
35 | CCCNC(=O)c1cncc(-c2ccccc2)c1 | -0.96%
36 | Cc1cc(NC2CCN(Cc3ccccc3)CC2)nc(Nc2ccccc2)n1 | 12.7%
37 | c1ccc2[nH]c(CNc3ncnc4nc(N5CCC(N6CCOCC6)CC5)[nH]c34)nc2c1 | -21.4%
38 | O=C(NC1CC1)c1ccc(-c2ncc(C(=O)Nc3ccc(N4CCOCC4)cc3)s2)cc1 | 1.95%
39 | CC(C)N(CCNc1nc(Nc2ccccc2)nc2c1ncn2C(C)C)C(C)C | 6.04%
40 | FC(F)(F)c1cccc(CNc2nc(N3CCN(Cc4ccc5c(c4)OCO5)CC3)nc3c2ncn3-c2ccccc2)c1 | 36.7% (active)
41 | CN(C)c1cccc(Nc2nc3ccc(C(=O)Nc4ccc(N5CCOCC5)cc4)cc3s2)c1 | 29%
42 | Oc1ccc(CCNc2nc(Nc3ccccn3)nc3nc[nH]c23)cc1 | -9.99%
43 | CC(=O)c1cccc(-c2nc3ccc(C(=O)NCCO)cc3s2)c1 | 0.91%
44 | Cc1ncn(-c2ccc(Nc3nccc(N4CCc5[nH]ncc5C4)n3)cc2)n1 | -13.8%

Row | Structure (SMILES) | inhibition
45 | COc1cc(-c2cn[nH]c2)ccc1C(=O)NCCc1cccs1 | 15.3%
46 | Cn1c(C2COc3ccccc3O2)nc2ccc(-c3cn[nH]c3)cc21 (stereo not given) | 8.71%
47 | CNC(=O)c1ccccc1Nc1ccnc(Nc2ccc(N3CCOCC3)cc2)c1 | 8.11%
48 | COC(=O)c1cccc(-n2ncc3cc(Nc4ccccc4)ccc32)c1 | -20.5%
49 | c1nc(NC2CC2)c2[nH]c(N3CCN(Cc4ccc5c(c4)OCO5)CC3)nc2n1 | -10.7%
50 | O=C(NCCCN1CCCC1=O)C1CCN(c2ccc(Cl)nn2)CC1 | -13.9%
51 | COc1cc2nc(Cl)nc(NC3CC3)c2cc1OC | -7.49%
52 | COc1ccc(CCNc2cc(C)nc(Nc3cccc(N(C)C)c3)n2)cc1 | 70.9% (active)
53 | c1ccc2[nH]c(CNc3ncnc4nc(Nc5ccncn5)[nH]c34)nc2c1 | -8.27%
54 | FC(F)(F)c1cccc(CNc2ncnc3nc(N4CCOCC4)[nH]c23)c1 | -25.3%
55 | CCCNc1nc(N2CCc3ccccc3C2)nc2c1ncn2-c1ccccc1 | 6.17%
56 | CC(=O)Nc1ccc(Nc2nc(Nc3ccc(-n4ccnc4)cc3)nc3c2ncn3-c2ccsc2)cc1 | 4.85%
57 | COc1cc2nc(Nc3ccc4ncccc4c3)nc(Nc3ccc(NC(C)=O)cc3)c2cc1OC | 35.6% (active)
58 | O=C1CCCN1CCCNc1nc(-c2ccccc2)nc2nc[nH]c12 | -3.38%
59 | COc1cc(Nc2nc(NCc3cccc(C(F)(F)F)c3)c3ncn(-c4ccsc4)c3n2)cc(OC)c1OC | 15.7%
60 | Cc1cccc(CC(=O)Nc2cnn(-c3cccc(-c4nn[nH]n4)c3)c2)c1 | 1.78%
61 | O=C1CCCN1CCn1cnc2c(NC3CC3)nc(NCc3ccc4c(c3)OCO4)nc21 | -15.8%
62 | O=C(c1cccnc1)N1CCCC(Nc2ccc3[nH]ncc3c2)C1 (stereo not given) | -32%
63 | FC(F)(F)c1ccc(Cn2cnc3c(Nc4ccc(Oc5ccccc5)cc4)nc(N4CCOCC4)nc32)cc1 | 18%
64 | Cc1cnc(N2CCc3ccccc3C2)nc1NCCN(C(C)C)C(C)C | -16.8%
65 | O=C(Nc1ccncc1)OC1CCN(C(=O)[C@H](O)COc2ccc(Br)cc2)CC1 | -3.38%
66 | FC(F)(F)c1cccc(CNc2nc(Nc3ccc(N4CCOCC4)cc3)nc3c2ncn3-c2ccsc2)c1 | 41.6% (active)

Row | Structure (SMILES) | inhibition
67 | O=C(NCc1ccccc1)c1ccnc(Nc2nccc3ccccc23)c1 | -2.15%
68 | CCCNc1cc(NC2CCN(Cc3ccccc3)CC2)nc(N)n1 | 6.95%
69 | CC(=O)Nc1ccc(Nc2nc(N3CCc4ccccc4C3)nc3c2ncn3C(C)C)cc1 | 14%
70 | CCNc1nc(Nc2cc(OC)c(OC)c(OC)c2)c2ncn(-c3ccsc3)c2n1 | 8.63%
71 | Cc1cc(NCc2nc3ccccc3[nH]2)nc(N2CCOCC2)n1 | -7.53%
72 | c1csc(-c2ccnc(Nc3ccc(N4CCOCC4)cc3)n2)c1 | 13.2%
73 | CCNc1nc(C(=O)NCc2ccccc2)cs1 | -2.48%
74 | c1ccc(CNc2nc(N3CCN(c4ccccn4)CC3)nc3c2ncn3-c2ccsc2)cc1 | 19.3%
75 | O=C1CCCN1CCn1cnc2c(NCc3cccc(C(F)(F)F)c3)nc(N3CCN(Cc4ccc5c(c4)OCO5)CC3)nc21 | 15.8%
76 | c1ccc(Oc2ccc(Nc3nc(Nc4ccccn4)nc4c3ncn4-c3ccsc3)cc2)cc1 | 2.93%
77 | CC(C)n1cnc2c(NC3CCN(Cc4ccccc4)CC3)nc(Nc3ccc(N4CCOCC4)cc3)nc21 | 45% (active)
78 | COc1cc(Nc2nc(N3CCc4ccccc4C3)nc3c2ncn3-c2ccccc2)cc(OC)c1OC | 38.8% (active)
79 | Nc1cccc(-c2nc(NCc3nc4ccccc4[nH]3)c3ncn(Cc4ccc(C(F)(F)F)cc4)c3n2)c1 | -18.3%
80 | FC(F)(F)c1cccc(CNc2nc(N3CCOCC3)nc3c2ncn3-c2ccsc2)c1 | 8.31%
81 | O=C(Nc1ccc(Oc2ccccc2)cc1)c1cncc(-c2ccc(C(=O)NC3CC3)cc2)c1 | 9.5%
82 | COc1ccc(CCNc2cc(Nc3cc(OC)c(OC)c(OC)c3)nc(N)n2)cc1 | -1.19%
83 | O=C1CCCN1CCn1cnc2c(Nc3ccc(N4CCOCC4)cc3)nc(Nc3ccccc3)nc21 | 13.9%
84 | c1cn(-c2ccc(Nc3nc4ncnc(NC5CC5)c4[nH]3)cc2)cn1 | 18.6%
85 | O=C1CCCN1CCCNc1nccc(NC2CCN(Cc3ccccc3)CC2)n1 | -6.87%
